Measurements from PubChem BioAssay (NCI).
The panel holds about 83,000 compounds, 20% with a hit somewhere; the sample as a whole holds those more often.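 Plates (96-well) were seeded with cells, treated with compound at one concentration, and incubated for 48 hours before percent growth was determined.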 The source made the active and inactive calls. Rule for the calls: active = growth percent below 10; inactive = the rest.

These compounds were tested on CAKI-1 renal (assay: NCI-60 one-dose screen, 48 h (100 = growth as untreated, 0 = no growth, -100 = all killed)). Details: 10 µM unless noted.

Compound | growth
COc1ccc2c(c1)c(-c1noc(-c3cn(C)c4ncc(F)cc34)n1)cn2C | 76.6% (inactive)
O=C(N/N=C\c1cc(Cl)ccc1O)N/N=C/c1cc(Cl)ccc1O | 60.2% (inactive)
O=C(O)c1ccccc1C(F)(F)F | 87.8% (inactive)
CS(=O)(=O)c1cccnn1 | 73.6% (inactive)
O=C(Nc1ccc(Oc2ccc(F)cc2)c(Cl)c1)c1cccnn1 | 54.8% (inactive)
CCC(Br)(CC)C(=O)c1ccc(OCC(=O)O)c(Cl)c1Cl | 83.8% (inactive)
NC(=O)c1cccc(-c2ccc(S(=O)(=O)Nc3ccc4c(c3)N(C(=O)C3CC3)CCC4)cc2)c1 | 72.4% (inactive)
C#CCC(C(=O)OCC)C(=O)OCC | 93.6% (inactive)
O=[N+]([O-])c1cc(CCl)ccc1OCCBr | 92% (inactive)
O=C(O)c1cn(C2CC2)c2cc(N3CCN(Cc4cc(Cl)ccc4O)CC3)c(F)cc2c1=O | 46.7% (inactive)
Cc1ccc(C2=C/C(=C/c3ccc(Br)cc3)C(=O)N2CCc2ccc(S(N)(=O)=O)cc2)cc1 | 65% (inactive)
COc1ccc(C(=O)/C=C/c2ccccn2)c(O)c1 | 61.3% (inactive)
Cc1cc(C)c(S(=O)(=O)/N=c2/n(-c3ccccc3)nc3n2CCN3C2=NCCN2)c(C)c1 | 74.4% (inactive)
Cc1ccc(S(=O)(=O)n2cc(C(=O)C(=O)N3CCCCC3)c3ccccc32)cc1 | 58.9% (inactive)
COc1cc(C)cc2oc3oc(=N)c(C(=O)c4ccccc4)cc3c(=O)c12 | 91.6% (inactive)
COc1ccc(OC)c([N+](=O)[O-])c1C(=O)CNC(C)=O | 96.4% (inactive)
Cc1ccc(S(=O)(=O)N/N=C2\CC3CCC2(C)C3(C)C)cc1 (configuration not stated) | 78.5% (inactive)
O=C(N=c1n(-c2ccccc2)nc2n1CCN2C1=NCCN1C(=O)c1ccc(Cl)cc1)c1ccc(Cl)cc1 | 75.2% (inactive)
O=C(NCc1ccc(Cn2c(=O)sn(-c3ccccc3)c2=O)cc1)OCc1ccc2c(Br)cc(Br)c(O)c2n1 | -74.9% (active)

Compound | growth
Cc1nc(Cl)c2c(n1)N(C)c1ccc(Cl)cc1C(C)C2 (configuration not stated) | 78.8% (inactive)
C=C(C)[C@@H]1CC[C@]2(COCCC#N)CC[C@]3(C)[C@H](CC[C@@H]4[C@@](C)(CCCNCCC#N)[C@H](C(=C)C)CC[C@]43C)[C@@H]12 | 27% [100 µM] (inactive)
O=C(Nc1cccc(F)c1)c1cc(=O)[nH]c2cc(Br)ccc12 | 33.8% (inactive)
O=C(NCCCNC(=O)OCc1ccc2c(Br)cc(Br)c(O)c2n1)OCc1ccc2c(Br)cc(Br)c(O)c2n1 | -92% (active)
COc1ccc(OC)c(NC=O)c1 | 95.7% (inactive)
CCN(CCNc1ccc(C)c2sc3cc(Cl)ccc3c(=O)c12)CC(C)O (configuration not stated) | 43.7% (inactive)
CN(C)c1ccc(-c2ccc(-c3ccc(C(=N)N)cc3)s2)cc1 | 96.6% (inactive)
CC(=O)OC[C@]12CC[C@@H]([C@@H](C)C(N)=O)[C@@H]1[C@H]1CC[C@@H]3[C@@]4(C)CC[C@H](OC(C)=O)C(C)(C)[C@@H]4CC[C@@]3(C)[C@]1(C)CC2 | -45.8% [100 µM] (active)
O=C(Nc1ccccc1)Nc1ccc(C(=O)/C=C/c2ccc(N3CCCC3)cc2)cc1 | 61.7% (inactive)
C#C[C@]1(O)CC[C@H]2[C@@H]3CC=C4c5nc(Nc6ccccn6)sc5CC[C@]4(C)[C@H]3CC[C@@]21C | -37.6% (active)
Cn1cc(-c2nnc(-c3cn(C)c4ncccc34)o2)c2ccccc21 | 30.9% (inactive)
O=C1C(Cl)=C(Nc2ccc3cn[nH]c3c2)C(=O)c2ccccc21 | -94.4% (active)
COc1cc(/C=C/C(=O)/C=C/c2ccc(-n3ccnc3C)cc2)ccc1O | 95.6% (inactive)
Nc1cc(Cl)cc2cccnc12 | 101% (inactive)
CN(C)CCOc1ccc(/C(=C(/CCCl)c2ccccc2)c2ccccc2)cc1 | 30.8% (inactive)
Nc1cc(N)c(N=Nc2ccc(S(=O)(=O)O)cc2)cc1N=Nc1ccc(-c2ccc(N=Nc3ccc(O)c(C(=O)O)c3)cc2)cc1 | 90% (inactive)
Cn1cc(-c2noc(-c3cn(C)c4ncc(F)cc34)n2)c2ccccc21 | 47.1% (inactive)
Nc1ccc(NC(=O)c2ccccc2)c2c1C(=O)c1ccccc1C2=O | 96.7% (inactive)
